# Only some compounds are listed: those with a hit (about 19% of all), similar ones and a draw of the others.
# AMA1 RON2 block = qHTS for Inhibitors of AMA1-RON; Towards Development of Antimalarial Drug Lead: Primary Screen; AlphaScreen AMA1-biotinylated RON2 peptide binding; Potency, µM (doses to about 58.2 µM), for the others: at the top dose activity change, negative = inhibition, most hits filed as inhibitors; 0.2% of 360,000 active; AID 720542, 2013;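 also: potency is read from the fitted curve at half-maximal effect; 0% = vehicle wells and -100% = peptide control; nearly all actives have a fitted effect of over 45% in size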
#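 AMA1 (3D7) with his tag at 25 nM final met compounds first, then biotinylated RON2 peptide at 25 nM; detection used donor plus acceptor beads, 10 µg/mL apiece, read by AlphaScreen after 30 min at room temperature.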
# Pf growth 48h = Primary qHTS for delayed death inhibitors of the malarial parasite plastid, 48 hour incubation. 5.9% of 310,000 active. Potency, µM (highest dose often 28.7 µM), for inactives: at the highest dose activity change, negative = inhibition, usual class: inhibitors. P. falciparum luciferase growth in erythrocytes, 48 h; also: potency is read from the fitted curve at half-maximal effect; % is scaled to controls: 0 for no effect and ±100 for the full control effect
#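 Firefly luciferase activity from engineered P. falciparum reports growth; inhibitors lower the luminescent signal. Cultures contained 2% hematocrit erythrocytes at 0.1% final parasitemia.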
# Shiga toxin inh = A qHTS for Small Molecule Inhibitors of Shiga Toxin. Vero cells, Shiga toxin protein synthesis inhibition reporter. inhibition, % at 38.7 µM. 9.2% of 290,000 active. AID 2315, 2010; in the data active = inhibition mostly above about 28%, no sharp cut-off; inactive = mostly below about 43%; also: 0% is about no effect
# CHX counter = Cycloheximide Counterscreen for Small Molecule Inhibitors of Shiga Toxin. AID 2314, 2010. 12% of 300,000 active. cell reporter, cycloheximide protein synthesis inhibition counterscreen. max response, %; in the data active = max response mostly above about 13%, no sharp cut-off; inactive = mostly below about 14%; also: read at 38.3 µM for the half of the compounds with a filed dose; 0% is about no effect
# SARS PLpro yeast = qHTS of Yeast-based Assay for SARS-CoV PLP; Potency, µM (top dose mostly 32.9 µM), inactives show at the top dose activity, positive = growth rescue, hits mostly activators; 0.19% of 330,000 active; S. cerevisiae expressing SARS-CoV PLpro, growth rescue; calls by dose curve; also: potency is read from the fitted curve at half-maximal effect; 0% is about no effect; nearly all actives have a fitted effect of over 55% in size
# Pf growth 96h = Primary qHTS for delayed death inhibitors of the malarial parasite plastid, 96 hour incubation. 6.9% of 320,000 active. Potency, µM (highest dose often 28.7 µM), for the others: at the highest dose activity change, negative = inhibition, hits mostly inhibitors. P. falciparum luciferase reporter growth, 96 h; also: potency is read from the fitted curve at half-maximal effect; % is scaled to controls: 0 for no effect and ±100 for the full control effect
#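 Plates of compound plus infected erythrocytes (2% hematocrit, 0.05% parasitemia final) incubate 96 hours, 37 C, 5% CO2. Detection reagent added; reduced luminescence from the parasites' luciferase reporter flags inhibition.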
# * = called active by the depositor; i = inactive; ? = inconclusive; · = not tested or not shown; + = active, no number; [ ] = dose if it differs, or a comment. Unless noted, calls follow the shape of the dose curve; as a rule, active = well fitted curve in the direction sought with a large enough effect; inconclusive = small, poorly fitted or top-dose-only effect, or another doubt; inactive = no such curve, though single readings can be large; an effect the other way counts as inactive or inconclusive.
SMILES,AMA1 RON2 block,Pf growth 48h,Shiga toxin inh,CHX counter,SARS PLpro yeast,Pf growth 96h
CC(C)(C)c1cc(C(=O)NCCN2CCCC2)cc(C(C)(C)C)c1,-11%,?,-16,-2,-1%,-19%
CC(=O)NC(C)(c1ccccc1)c1nc(-c2cncnc2)cs1 (stereo unspecified),2%,·,·,·,·,·
Cc1ccnc(NC(=O)CCC2CCCCC2)c1,-8%,-13%,126*,42*,-5%,·
O=C(NCc1ccccc1)C(c1ccncc1)N(C(=O)c1ccccn1)c1ccccc1 (stereo unspecified),32%,17%,60*,25*,2%,57%
COc1ccc(-n2nc([N+](=O)[O-])c(=NCc3ccc4c(c3)OCO4)n2O)cc1,-29%,243%,65*,55*,-6%,7.4µM*
COc1ccc(CNC(=O)CCc2ccc(S(=O)(=O)N3CCCCCC3)cc2)cc1OC,20%,?,·,·,-7%,?
COC(=O)c1nc(-c2ccccc2)oc1N1CCOCC1,17%,0%,-8,-3,0%,31%
CSc1ccc(C(=O)/C=C/c2ccc(N)cc2)cc1,-13%,187%,77*,55*,-13%,67%
O=C1CC(=O)Nc2cc(S(=O)(=O)Nc3cccc(C(F)(F)F)c3)ccc2N1,0%,-3%,-4,1,-7%,12%
CC1(C)OC(=O)C2=C(C[C@@H](CCC(F)(F)F)O[C@H]2c2ccc(F)cc2)O1,-1%,·,·,·,·,·
Cc1ccc(OCCn2ccnc2)c(C)c1,-2%,-7%,-5,5,-9%,1%
CNC(=O)Nc1ccc2snnc2c1,-4%,·,30,0,-12%,12µM*
COc1ccc(/C=C2\N=C3CCCCCN3C2=O)cc1OC,0%,12%,21,17,0%,0%
O=C(O)c1ccc(/C=N/Nc2nc3ccccc3[nH]2)cc1,15%,38%,24,16*,1%,15%
CC1Cc2ccccc2N1C(=O)CN1CCN(Cc2ccccc2)CC1 (stereo unspecified),?,4%[0.00184 µM],-5,-5,0%,29%
COc1ccc(NC(=O)CN2CCN(CC#N)CC2)cc1,-3%,-12%,·,-2,-1%,-1%
Cc1c(O)c(S(=O)c2ccccc2)c(=O)n(-c2ccccc2)c1-c1ccccc1 (stereo unspecified),13%,15%,12,5,7%,-1%
CS(=O)(=O)c1ccc(C(=O)Nc2ccccc2Cl)cc1,-5%,78%,13,14,0%,-26%
CCOC(=O)C1(CCc2ccccc2)CCN(C(=O)C2=C(C)OCCO2)CC1,-10%,-4%,42*,22*,-1%,?
Cc1ccc(C(C)NC(=O)C23CC4CC(CC(C4)C2)C3)cc1 (stereo unspecified),11%,-33%[1.15 µM],-5,-3,0%,0.59µM*
CC(=O)OC[C@H]1O[C@@H](Oc2cc(O)cc3oc(-c4ccc(O)cc4)cc(=O)c23)[C@H](O[C@@H]2O[C@@H](C)[C@H](O)[C@@H](O)[C@H]2O)[C@@H](O)[C@@H]1O,5%,·,·,·,9%,·
CC1=NN(c2cccc(C(=O)O)c2)C(=O)/C1=C\C=C/c1ccccc1,11%,?,+,80*,-6%,-11%
CCSc1nc(-c2ccccc2)c(-c2ccccc2)n1CC(O)CO (stereo unspecified),-2%,?,-5,-3,-1%,?
CSC(=NC#N)N1CCN(C(c2ccccc2)c2ccccc2)CC1,-4%,?,-3,8,-5%,?
C[C@H](NC(=O)c1nc[nH]c1C(=O)NC(c1ccccc1)c1ccccc1)C(=O)OCc1ccccc1,128%,10µM*,-7,-6,-1%,?
SMILES,AMA1 RON2 block,Pf growth 48h,Shiga toxin inh,CHX counter,SARS PLpro yeast,Pf growth 96h
CC(C)(C)C(=O)OCc1nc(-c2ccc(Cl)cc2)cs1,57%,377%,69*,59*,-3%,147%
COc1ccc(NC2=NC(C)(C)CS2)cc1,0%,70%,70*,28*,0%,0%
COC(=O)c1ccc(C#Cc2ccccc2)o1,2%,49%,31,56*,-1%,20%
COC(=O)C1CCN(C(=O)CN2C(=O)NC(CC(C)C)C2=O)CC1 (stereo unspecified),2%,·,·,·,-1%,·
Cc1nn(-c2ccccc2)c(Cl)c1/C=N/NC(=O)c1ccnn1C,1%,94%,107*,34*,-5%,97%
O=c1[nH]c(O)c(/C=C2\C=Nc3ccccc32)[nH]1,-10%,24%,13,18*,0%,41%
CCOC(=O)C1=C(C)N=C2SC(C(=O)OC)=CC(=O)N2C1c1cc(OC)c(OC)c(OC)c1 (stereo unspecified),8%,4.7µM*,-5,-3,5%,-6%
COc1cccc(-c2nnc(SCc3cccnc3)o2)c1,0%,49%,98*,67*,8%,·
CCn1c(O)c(C=Nc2ccccc2)sc1=S,-6%,i,85*,38*,-5%,-69%[1.15 µM]
COc1ccc(OC)c(N(CC(=O)Nc2cccc3ccccc23)S(C)(=O)=O)c1,-20%,·,·,·,·,·
CCOc1ccc(NC(=O)Nc2ccccc2SC)cc1,-2%,83%,66*,33*,-1%,i
O=C(NCCN1CCCC(O)C1)c1cc(COc2cccc(C(F)(F)F)c2)on1 (stereo unspecified),12%,·,·,·,·,·
CC(=O)Nc1ccc(CN2CCCC(C(=O)c3ccc(C(F)(F)F)cc3)C2)cc1 (stereo unspecified),-10%,?,-9,2,0%,15%
CC(C)n1c(O)c(N=NC(=O)C2COc3ccccc3O2)c2ccccc21 (stereo unspecified),?,?,-4,8,-2%,139%
COc1ccccc1CNC(=O)C(NC(=O)c1ccccc1C)C(C)C (stereo unspecified),12%,-17%,1,-2,-1%,6%
COCC(=O)Nc1nc2ccc(S(C)(=O)=O)cc2s1,-1%,0%,108*,40*,-6%,49%
O=C1N=C(N2CCCC2)S/C1=C\C=C\c1ccccc1,8%,8%,69*,47*,0%,0%
NC(=O)c1ccc(NCC2CCCO2)c([N+](=O)[O-])c1 (stereo unspecified),0%,28%,10,26,0%,-2%
CCOc1ccc(NC(=S)NC(=O)C2CCCC2)cc1,25%,-24%,69*,16*,22%,?
COc1ccc(CSc2nncn2N)cc1[N+](=O)[O-],3%[2.32 µM],39%,8,9,16%,7.4µM*
O=C(COC(=O)COc1ccc(Cl)cc1Cl)NC1CCCC1,0%,9%,·,·,-5%,22%

# Screening data: PubChem BioAssay, National Center for Advancing Translational Sciences (NCATS)
